Data on 60 compounds can be found in PubChem BioAssay (NCATS).

The test has as its target Calcium and integrin-binding protein 1 (Homo sapiens) (UniProt Q99828). Briefly: Primary qHTS for Identification of Calcium Integrin Binding Protein 1 (CIB1) Competitor (AID 1508620).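 Further: GST tagged CIB1 binding a fluorescein labelled alphaIIb integrin peptide tracer; top concentration of the series differs between compounds.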 In short, it runs like this: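 Fluorescence polarization competition: CIB1-GST (1 uM final) preincubated with compound 15 min at room temperature, then FITC-labeled alphaIIb peptide (100 nM final) added for another 15 min. Polarization read at Ex 480/Em 540.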
For orientation: qHTS replaces the single test concentration by a dilution series.

Inconclusive results are not listed. A call without a number means that no potency is given here. The source made the active and inactive calls. The call rests on the fitted dose curve; in most records, active means well fitted inhibition curve with a large enough effect; inconclusive means small, poorly fitted or top-dose-only effect; inactive means flat fitted curve, though single readings scatter.

Sequence of Calcium and integrin-binding protein 1 (Homo sapiens) (Q99828 whole entry, looked up): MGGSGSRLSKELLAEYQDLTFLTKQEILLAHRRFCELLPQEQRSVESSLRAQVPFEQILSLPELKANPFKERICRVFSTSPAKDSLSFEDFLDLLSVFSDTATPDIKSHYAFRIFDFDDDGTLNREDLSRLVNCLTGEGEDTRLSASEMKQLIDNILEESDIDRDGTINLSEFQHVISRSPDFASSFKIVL

For the compound `COc1ccc(C2c3c(ncn(CCN4CCOCC4)c3=N)Oc3ccc4ccccc4c32)cc1OC` (stereo not given), the Potency result was “inactive”.
Turning to `O=C1CCCC2=C1C(c1cnccc1C(F)(F)F)N=C(Nc1nc3ccccc3o1)N2` (stereo not given), the Potency entry is “inactive”.
Regarding `N#Cc1c(-c2ccc3ccccc3c2)no[n+]1[O-]`, the Potency entry was “inactive”.
Turning to `COc1cc(N2C(=O)c3ccccc3C2=O)c2ncccc2c1`, the Potency result was “inactive”.
Consider `Cc1ccccc1C(=O)n1ccc2cc(-c3nc(NC(=O)Cc4ccc5c(c4)OCO5)sc3C)ccc21`, for which the Potency entry is “inactive”.
For the compound `COc1cncc(NC(=O)c2cccs2)c1`, the Potency entry is “inactive”.
As to `COc1ccc(C2Nc3ccccc3C(=O)N2Cc2ccccc2)cc1COc1cccc(Cl)c1` (stereo not given), the Potency entry was “inactive”.
As for `O=C(Nc1cccc(-c2nn3c(=O)cc(N4CCNCC4)nc3s2)c1)C1CCNCC1`, the Potency result was “inactive”.
Consider `CC(C)(C)c1ccccc1Nc1nc(C#N)nc(NC2CCCC2)n1`, for which the Potency entry was “inactive”.
`Cc1ccnc(NC(=S)NCCNc2cccc(C(F)(F)F)c2)c1`: the Potency entry was “inactive”.
As to `O=C(Cc1ccccc1)Nc1sc2c(c1C(=O)Nc1ccc(Cl)cc1)CCOC2`, the Potency result is “inactive”.
The same measure for `CC(C)c1ccccc1-c1nccc(NCc2ccc(-c3ccnc(C(F)(F)F)c3)cc2)n1`: “inactive”.
The same measure for `Cc1ccc(Cn2ncc3c4sc(C)cc4n(C)c3c2=O)c(C)c1`: “inactive”; for `O=C(NC1CCCc2c1cnn2-c1ccc(F)cc1F)C1CC1` (stereo not given): “inactive”.
As to `CN(C)c1ccc(-c2cc(O)c3ncccc3c2)cc1`, the Potency result is “inactive”.
In the case of `N#Cc1nc(Nc2cc(F)cc(F)c2)nc(NC2CCCC2)n1`, the Potency entry is “inactive”.
Take `Oc1ccc(CNc2ccc3ccccc3n2)c2cccnc12`: the Potency result is “inactive”.
On to `O=S1(=O)N=C(Sc2ccc3c(c2)OCCO3)c2ccccc21`, for which the Potency entry is “inactive”.
Regarding `CN(C)c1ccc2nc(NC(=S)N3CCN(c4cccc(C(F)(F)F)c4)CC3)sc2c1`, the Potency entry is “inactive”.
For the compound `O=S1(=O)N=C(OCc2ccccc2)c2ccccc21`, the Potency result was “inactive”.
On to `O=C1CCCC2=C1C(c1ccccc1C(F)(F)F)N=C(Nc1nc3ccccc3o1)N2` (stereo not given), for which the Potency entry was “inactive”.
The same measure for `O=[S+]([O-])(c1ccc2c(c1)OCCO2)N1CCN([S+](=O)([O-])c2c(O)cc(F)cc2F)CC1`: “inactive”.
On to `Cc1cc(C)n2ncc(C(=O)NCc3ccccc3)c2n1`, for which the Potency entry is “inactive”.
The result for `Cc1ccc(NS(=O)(=O)c2cc3c(cc2-c2ccsc2)NC(=O)CO3)cc1C` reads “inactive”; that for `Cc1noc(-c2sc3c(c2-c2nc4ccccc4s2)CCNC3)n1`, “inactive”; that for `Cc1ccnc(NC(=S)N2CC3CN(c4ncc(C(F)(F)F)cc4Cl)CC3C2)c1` (stereo not given), “inactive”.
On to `N#Cc1ccc(-c2ccc(C3Nc4ccccc4C(=O)N3O)o2)cc1` (stereo not given), for which the Potency entry was “inactive”.
Turning to `O=C(Nc1ccc(Br)cc1)Nc1nnc(-c2ccncc2)s1`, the Potency entry was “inactive”.
On to `COc1ccc(CNc2ccc(N3CCN(C(C)=O)CC3)cc2)cc1OC`, for which the Potency entry was “inactive”.
Consider `Cc1cc(NC(=O)Nc2nnc(-c3cccnc3)s2)ccc1Br`, for which the Potency entry was “inactive”.
As to `Cc1noc(C)c1-c1ccc(Nc2nc(-c3ccncc3)nc3ccccc23)cc1F`, the Potency result is “inactive”.
`CCNC(=O)c1ccc(-c2ccc3ncnc(NCc4nccs4)c3c2)o1`: the Potency entry was “inactive”.
As to `CCOC(=O)c1ccoc1-c1ccc2ncnc(NCc3ccc(C)o3)c2c1`, the Potency entry is “inactive”.
For `COc1ccc(-c2ccc3ncnc(NCc4ccc(C)o4)c3c2)cc1OC`, the Potency result was “inactive”.
Take `Cc1ccc(OCCn2c(CCNC(=O)c3ccc(C)cc3)nc3ccccc32)cc1`: the Potency result was “inactive”.
Turning to `Cc1ccc(-c2ccc(=O)n(CC(=O)N(C)C3CCCCCC3)n2)cc1`, the Potency entry is “inactive”.
Take `O=[S+]([O-])(Nc1ccccc1)c1ccc(NCc2cccc(C(F)(F)F)c2Cl)cc1`: the Potency result is “inactive”.
For the compound `COc1ccc(C2=Nn3c(nnc3-c3cc(OC)cc(OC)c3)SC2)cc1`, the Potency entry is “inactive”.
Consider `O=[S+]([O-])(c1ccc2c(c1)OCCO2)N1CCN([S+](=O)([O-])c2c(F)cc(Br)cc2F)CC1`, for which the Potency result is “inactive”.
The result for `Cc1sc(NC(=O)Cc2ccc3c(c2)OCO3)nc1-c1ccc2c(c1)CCN2C(=O)C1CCCCC1` reads “inactive”; that for `Fc1ccc(Nc2cc(-c3ccccc3)nc(-c3ccncc3)n2)cc1F`, “inactive”; that for `CC(=O)Nc1sc2c(c1-c1cc3ccccc3[nH]1)CCNC2`, “inactive”.
On to `O=C(O)c1ccc(-c2noc(-c3cccc(Cl)c3)n2)cc1`, for which the Potency result is “inactive”.
`N#Cc1nc(Nc2cc(F)cc(F)c2)c2ncn(CCO)c2n1`: the Potency result is “inactive”.
Take `O=C(O)c1ccc2c(c1)C(=O)N([C@H](Cc1c[nH]c3ccccc13)C(=O)O)C2=O`: the Potency result is “inactive”.
Take `Cc1cc(C)nc(NC(=S)N2CC3CN(c4ncc(C(F)(F)F)cc4Cl)CC3C2)c1` (stereo not given): the Potency entry was “inactive”.
In the case of `Cc1cc(C)nc(NC(=S)N2CCN(Cc3c(F)cccc3Cl)CC2)c1`, the Potency result is “inactive”.
Regarding `Cc1ccc(C2N=C(Nc3nc4ccccc4o3)NC3=C2C(=O)CCC3)cc1` (stereo not given), the Potency result is “inactive”.
Take `O=C(CNC(=O)c1ccccc1)OC(CCc1ccccc1)C(=O)Nc1cc(C(F)(F)F)ccc1Cl` (stereo not given): the Potency entry is “inactive”.
Take `FC(F)(F)c1cccc(-c2nc(NCc3ccc(-c4ccnc(C(F)(F)F)c4)cc3)c3ccccc3n2)c1`: the Potency entry is “inactive”.
In the case of `CC(=O)NC1CCN(c2nc(-c3ccc(Br)cc3)cs2)CC1`, the Potency result is “inactive”.
As to `FC(F)(F)c1ccccc1-c1nc(NCc2ccc(Cl)c(Cl)c2)c2ccccc2n1`, the Potency result was “inactive”.
Take `CCc1nnc(-c2cnn(C)c2N)n1CCCn1ccnc1`: the Potency result is “inactive”.
The result for `NC(=O)C1CCN(c2ncc(-c3ccc(Cl)cc3)s2)CC1` reads “inactive”.
For `COc1ccc(C2Nc3ccccc3C(=O)N2Cc2ccccc2)cc1COc1ccc(NC(C)=O)cc1` (stereo not given), the Potency entry was “inactive”.
The same measure for `Cc1c(P(=S)(c2ccccc2)c2ccccc2)[n+]2ccccc2n1CCCc1ccccc1`: “inactive”; for `O=C(c1c(F)cccc1F)N1CCN(S(=O)(=O)c2ccc3c(c2)OCCO3)CC1`: “inactive”; for `O=C(CNC(=O)c1cccc(Cl)c1)OC(C(=O)Nc1cc(C(F)(F)F)ccc1Cl)c1ccccc1` (stereo not given): “inactive”.
Regarding `COc1cccc(C2c3c(ncn(-c4ccc(F)cc4)c3=N)Oc3ccc4ccccc4c32)c1` (stereo not given), the Potency entry was “inactive”.
On to `CCCCc1ccc(-c2ccc(=O)n(CC(=O)NCCc3ccccc3)n2)cc1`, for which the Potency entry was “inactive”.
